Screening results deposited in PubChem BioAssay by Broad Institute.
Rows were chosen to be rich in hits. Some 2.1% of all compounds tested hit in one or more screens of this group.
NSD2 HMT inh – inhibitors of human histone methyltransferase NSD2; O96028; NSD2 peptide methylation, AlphaScreen, 120 min; inhibition, % at 12.5 µM; hit rate 0.54% among 310,000; AID 743445; in the data active means inhibition above about 50%
Target sequence (O96028 whole entry, looked up): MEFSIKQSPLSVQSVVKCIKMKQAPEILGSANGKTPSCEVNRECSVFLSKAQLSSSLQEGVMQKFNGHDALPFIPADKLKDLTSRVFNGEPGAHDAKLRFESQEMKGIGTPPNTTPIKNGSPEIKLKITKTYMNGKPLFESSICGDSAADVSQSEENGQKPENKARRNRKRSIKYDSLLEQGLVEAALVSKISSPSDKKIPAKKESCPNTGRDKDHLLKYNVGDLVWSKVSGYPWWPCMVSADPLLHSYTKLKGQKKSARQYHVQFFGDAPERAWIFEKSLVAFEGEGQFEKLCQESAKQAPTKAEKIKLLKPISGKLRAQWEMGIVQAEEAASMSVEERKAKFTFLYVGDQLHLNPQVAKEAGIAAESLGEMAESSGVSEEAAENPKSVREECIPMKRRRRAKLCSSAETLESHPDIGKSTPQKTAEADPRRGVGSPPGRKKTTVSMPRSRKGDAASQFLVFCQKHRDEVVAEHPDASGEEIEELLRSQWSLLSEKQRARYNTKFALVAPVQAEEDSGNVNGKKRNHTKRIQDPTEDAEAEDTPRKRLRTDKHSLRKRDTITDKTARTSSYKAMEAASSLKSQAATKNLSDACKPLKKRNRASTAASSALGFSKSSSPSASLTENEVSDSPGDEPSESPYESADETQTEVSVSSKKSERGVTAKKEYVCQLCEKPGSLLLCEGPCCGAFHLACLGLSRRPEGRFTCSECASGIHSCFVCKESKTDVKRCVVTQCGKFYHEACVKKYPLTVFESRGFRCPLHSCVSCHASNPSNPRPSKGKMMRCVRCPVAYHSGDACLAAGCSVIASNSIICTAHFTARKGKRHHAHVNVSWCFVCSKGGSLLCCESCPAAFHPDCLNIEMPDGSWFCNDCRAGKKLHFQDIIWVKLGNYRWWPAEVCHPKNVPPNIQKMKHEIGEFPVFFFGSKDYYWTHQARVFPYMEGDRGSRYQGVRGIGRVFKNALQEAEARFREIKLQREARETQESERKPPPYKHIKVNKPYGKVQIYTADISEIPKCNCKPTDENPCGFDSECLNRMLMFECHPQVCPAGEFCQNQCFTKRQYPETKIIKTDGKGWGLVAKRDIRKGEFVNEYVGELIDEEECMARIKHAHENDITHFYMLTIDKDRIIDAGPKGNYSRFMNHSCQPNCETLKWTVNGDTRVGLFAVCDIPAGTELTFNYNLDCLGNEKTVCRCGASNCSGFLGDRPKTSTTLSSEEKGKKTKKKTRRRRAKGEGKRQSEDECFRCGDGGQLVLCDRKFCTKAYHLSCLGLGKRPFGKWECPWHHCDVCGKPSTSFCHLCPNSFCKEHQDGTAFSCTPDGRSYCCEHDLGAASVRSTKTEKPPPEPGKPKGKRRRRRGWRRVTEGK
PGC1a acetyl inh – PGC1a acetylation modulation, inhibitor mode. inhibition, % at 15.6 µM. hit rate 0.17% among 350,000. AID 651687. U2OS PGC1a acetylation, AlphaScreen anti-acetyl-lysine; with virally co-expressed GCN5 acetyltransferase;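 active means every replicate shows inhibition of at least 40%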;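 further: 0% = neutral control wells and 100% = positive control wells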
MLL AF4-AF9 inh – blocks AF4 peptide binding to human AF9 | P42568 | AlphaScreen, biotin-AF4 peptide binding to FLAG-AF9 | inhibition, % at 10 µM | hit rate 0.47% among 350,000 | AID 651704;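 active means every replicate reaching a set inhibition limit, whatever the replicate mean, cut at about 25% in these data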;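 further: 0% = plate neutral control median and 100% = total signal loss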
GSIS activator – GLuc luminescence reporter in INS-1E cells, primary screen for activators of glucose-dependent secretion of insulin; INS-1E GLuc reporter insulin secretion, 2-3 h; activation, % at 16.6 µM; hit rate 0.61% among 370,000; AID 743287;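 active means lowest replicate activation of at least 40%, so every replicate reaches that level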;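 further: 0% = median of neutral control wells and 100% = median of IBMX positive control wells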
Env fusion inh – inhibitors of HIV Env-mediated cell fusion; HeLa-JRFL Env/CEM21 cell fusion, luciferase; hit rate 1.1% among 360,000; inhibition, % at 12.3 µM;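 active means mean replicate inhibition score of at least 50 and every replicate individually at or above 50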;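 further: 0% = plate neutral controls and 100% = maraviroc near 300 nM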
* hit, by the source's call; [ ] = dose if it differs, or a comment.

Screening CCCNC(=O)C[C@@H]1C[C@@H]2c3cc(NC(=O)CN(C)C)ccc3O[C@@H]2[C@H](CO)O1 returned PGC1a acetyl inh -0.6, GSIS activator -1.3 and Env fusion inh 91.3*[16.7 µM].
For O=C(O)CN1C(=O)C2C3CCC(C3)C2C1=O (stereo not given) the results were NSD2 HMT inh 0.0, MLL AF4-AF9 inh -3.5, GSIS activator 11.8 and Env fusion inh 1.8.
`N#Cc1ccc(OCC(=O)NNC(=O)C2CCCCC2)cc1` gave NSD2 HMT inh -0.8, PGC1a acetyl inh 2.1, MLL AF4-AF9 inh -1.7, GSIS activator -3.7 and Env fusion inh 1.2.
CCOC(=O)c1[nH]cnc1C(=O)NC(C)C was read as NSD2 HMT inh 0.5, PGC1a acetyl inh 9.2 and GSIS activator 41.4*.
`O=C(N/N=C\c1ccc(CNS(=O)(=O)c2ccc(Cl)cc2)o1)C(=O)Nc1ccc(Oc2ccccc2)cc1` gave NSD2 HMT inh -1.4 and GSIS activator 58.3*.
CN(C)C(=O)C[C@H]1C[C@@H]2c3cc(NC(=O)NC4CCCCC4)ccc3O[C@@H]2[C@H](CO)O1 was read as PGC1a acetyl inh -4.0, MLL AF4-AF9 inh -0.6, GSIS activator 0.9 and Env fusion inh 75.4*[16.7 µM].
`N#C[C@@H]1[C@@H](c2ccc(-c3ccc(F)cc3)cc2)[C@@H](CO)N1S(=O)(=O)Cc1ccccc1` gave PGC1a acetyl inh -0.9, MLL AF4-AF9 inh 0.2, GSIS activator -1.9 and Env fusion inh 0.5[16.7 µM].
CCOC(=O)[C@@H]1[C@H]2COc3ccc(Br)cc3[C@@H]2N2C(=O)N(c3ccc(Cl)cc3)C(=O)[C@@]12C was read as PGC1a acetyl inh -13.4, GSIS activator -15.8 and Env fusion inh 66.7*.
C[C@H]1CN([C@@H](C)CO)C(=O)c2cc(NC(=O)NC3CCCCC3)ccc2O[C@H]1CN(C)S(=O)(=O)c1cccs1 was read as PGC1a acetyl inh -7.1, MLL AF4-AF9 inh 0.7, GSIS activator -10.3 and Env fusion inh 13.7[16.7 µM].
For Cc1cccc(NC(=O)CSc2nnnn2C)n1 the results were NSD2 HMT inh -2.4, PGC1a acetyl inh 14.9 and Env fusion inh -50.7.
For CS(=O)(=O)N1CCC(C(=O)Nc2c(F)cccc2F)CC1 the results were NSD2 HMT inh -1.3, PGC1a acetyl inh 0.8 and Env fusion inh -31.4.
Screening CC1CCCN(C(=O)c2nn(C)c3c2CSc2ccccc2-3)C1 (stereo not given) returned PGC1a acetyl inh -14.2, MLL AF4-AF9 inh -1.7, GSIS activator 7.4 and Env fusion inh -7.9.
`CCOc1ccc2oc(C(=O)N(C)CCc3ccc(OC)c(OC)c3)c(C)c2c1` gave NSD2 HMT inh 5.1, PGC1a acetyl inh -10.3, MLL AF4-AF9 inh -3.7, GSIS activator 49.7* and Env fusion inh -22.5.
`Cc1ccc(-c2nc3c4ccccc4ccn3c2Cc2ccccc2C(F)(F)F)cc1` gave MLL AF4-AF9 inh 0.2, GSIS activator 39.7 and Env fusion inh 19.8.
O=C(/C=C/c1cccc([N+](=O)[O-])c1)c1ccc([N+](=O)[O-])o1 was read as MLL AF4-AF9 inh 1.5, GSIS activator -16.1 and Env fusion inh 55.8*.
`CCOC(=O)c1cnc(SCC(=O)OCC(=O)NC2CCS(=O)(=O)C2)nc1N` (stereo not given) gave NSD2 HMT inh -0.5, PGC1a acetyl inh -7.2, MLL AF4-AF9 inh -20.7, GSIS activator 42.5* and Env fusion inh 6.2.
O=C(Nc1nc2ccccc2s1)C1CC(=O)N(c2ccccc2)C1 (stereo not given) was read as NSD2 HMT inh 1.4, PGC1a acetyl inh 1.9, GSIS activator -2.6 and Env fusion inh 24.1.
Screening CCOc1ccc(C(=O)OCC(=O)Nc2cccc(S(=O)(=O)N3CCCC3)c2)cc1 returned NSD2 HMT inh -1.8, PGC1a acetyl inh -1.1, MLL AF4-AF9 inh -2.4, GSIS activator -10.7 and Env fusion inh 19.6.
CCN(C[C@H]1[C@H](c2ccccc2)[C@@H](CO)N1C(C)=O)C(=O)NC1CCCC1 was read as PGC1a acetyl inh 0.1, MLL AF4-AF9 inh -1.8 and GSIS activator 10.7.
COc1ccccc1NC(=O)C(C)NS(=O)(=O)c1ccc(F)cc1 (stereo not given) was read as NSD2 HMT inh -0.7 and PGC1a acetyl inh -5.6.
O=C(CCCN1C(=O)/C(=C/c2ccco2)SC1=S)Nc1ccccc1C(=O)O was read as GSIS activator -5.5 and Env fusion inh -8.7.
For O=C(OCc1cn([C@@H]2CN(CC3CCCCC3)[C@@H](c3ccccc3)C[C@H]2O)nn1)c1ccccc1 the results were PGC1a acetyl inh -9.4, MLL AF4-AF9 inh -2.3, GSIS activator -16.9 and Env fusion inh -8.7.
`CC(=O)c1cccc(NC(=O)c2c(F)c(F)c(F)c(F)c2F)c1` gave NSD2 HMT inh -0.7 and PGC1a acetyl inh 8.5.
For Cc1ccc(-c2n[nH]c(S(C)(=O)=O)c2C#N)cc1 the results were NSD2 HMT inh -0.2, GSIS activator 10.2 and Env fusion inh 2.6.
`O=C(c1ccc2c(c1)OCO2)N(c1ccccc1)C1C=CS(=O)(=O)C1` (stereo not given) gave NSD2 HMT inh -2.7 and PGC1a acetyl inh -4.8.
Screening CCSc1nnc(-c2cccnc2)n1-c1ccc(C)c(Cl)c1 returned NSD2 HMT inh -1.9, PGC1a acetyl inh 1.9, MLL AF4-AF9 inh 6.5 and GSIS activator 64.3*.
For C[C@H]1CCCCO[C@H](CN(C)C(=O)Nc2ccc(C(F)(F)F)cc2)[C@@H](C)CN([C@@H](C)CO)C(=O)c2cc(NS(=O)(=O)c3ccc(F)cc3)ccc2O1 the results were PGC1a acetyl inh -2.6, MLL AF4-AF9 inh -1.4, GSIS activator -11.6 and Env fusion inh 77.5*[16.7 µM].
`Cc1ccc2nc(SCC(=O)NCc3cccs3)c(C#N)cc2c1` gave NSD2 HMT inh -2.4, PGC1a acetyl inh 2.9, GSIS activator 54.1* and Env fusion inh 27.0.
For CS(=O)(=O)c1ccc(Cl)c(NC(=O)COC(=O)c2c(Cl)cccc2Cl)c1 the results were NSD2 HMT inh 0.7, PGC1a acetyl inh -4.8, MLL AF4-AF9 inh -1.5, GSIS activator 7.1 and Env fusion inh 24.1.
O=C(c1cc(COc2cccc3cnccc23)on1)N1CCCC(CCCO)C1 (stereo not given) was read as NSD2 HMT inh -1.5, MLL AF4-AF9 inh 3.2, GSIS activator -53.9 and Env fusion inh 57.5*.
O=C([C@H]1[C@H](CO)[C@H]2Cn3c(ccc(-c4ccc(F)cc4)c3=O)[C@H]2N1Cc1cocn1)N1CCCCC1 was read as MLL AF4-AF9 inh 2.7 and GSIS activator -7.1.
O=c1c2ccccc2nc(-c2ccco2)n1Cc1ccccc1 was read as NSD2 HMT inh -0.7, PGC1a acetyl inh 11.8, GSIS activator 64.1* and Env fusion inh -51.3.
`CC(=O)c1c(C)[nH]c(C(=O)Nc2ccc(C)c(C)c2)c1C` gave NSD2 HMT inh 2.0, PGC1a acetyl inh -9.4 and Env fusion inh -162.9.
